Measurements taken from PubChem BioAssay (Tox21).
Active and inactive are the calls of the source. Calls come from the whole dose curve.

Experiment: G protein-coupled receptor (GPCR) small molecule agonists, calcium flux assay: HEK293 wild type cell line counter screen (AID 1920065)
Settings: HEK293 WT calcium flux, fluorescence, agonist mode; series mostly up to 57.6 µM
Source text: U.S. Tox21 Program National Center for Advancing Translational Sciences [NCATS] Division of Preclinical Innovation [DPI] U.S. Environmental Protection Agency [EPA] National Institutes of Environmental Health Sciences [NIEHS] National Toxicology Program [NTP] U.S. Food and Drug Administration [FDA] Assay overview: The increased intracellular calcium release that occurred upon G protein-coupled receptor (GPCR) activation led to the frequent use of calcium flux assays to detect GPCR activation. For the purpose of studying and screening compounds that may activate GPCR, receptor-overexpressing models were typically generated using Hek293 wild-type (WT) cells. In order to eliminate the compounds that may have induced calcium release for non-specific activation, a counter-assay utilizing calcium flux on Hek293 WT cells was performed. The data were formulated in order to serve as a control for any calcium flux detection utilizing Hek293 cells with either GPCR overexpression or gene modification. The procurement of Hek293 WT cells from ATCC. Fluorescence intensity can be utilized to determine the activation of the compound in a calcium flux assay. As a counter control, this cell line was utilized to screen the Tox21 10K compound library.
Assay Protocol Summary: Hek293 cells were dispensed at 1500cells/4uL/well in 1536-well black wall/clear bottom plates using a multidrop dispenser. After the assay plates were incubated at a 37 C/5% CO2 incubator for 18 hours, 4 uL of Calcium Dye Solution was added to each well. The plates were incubated at 37 C for 1 hour. For agonist mode, 23 nL of compounds dissolved in DMSO, positive control (ATP) or DMSO only was transferred to the assay plate by a pin tool station. The fluorescence intensity in the plates was measured using FDSS 7000EX kinetic plate reader with a filter set of Ex/Em=480/540 for 3 min at 1 sec intervals. Each test compound was measured at 15 concentrations and in triplicates.
For `O=[N+]([O-])c1c(Cl)cc(Cl)cc1Cl`, the outcome was “inactive”. With `CCOC(=O)c1ccc(NC(=O)CN2CCCCC2)cc1` the outcome was “inactive”. For `Cc1c[nH]c2ccccc12`, the outcome was “inactive”. For `CCN(CC)CCOc1ccc(Cc2ccccc2)cc1`, the outcome was “inactive”. For `CC(C)(C)OC(=O)c1ccccc1C(=O)O`, the outcome was “inactive”. In the case of `CC1(C)S[C@@H]2[C@H](NC(=O)C(C(=O)O)c3ccccc3)C(=O)N2[C@H]1C(=O)O` (stereo not given in full), the outcome was “inactive”. For `CCCc1ncc(C(=O)O)s1`, the outcome was “inactive”. For `CC/C=C\CCCCO`, the outcome was “inactive”. For `CC(=O)NO`, the outcome was “inactive”. For `OC(CCN1CCCC1)(c1ccccc1)C1CCCCC1` (stereo not given), the outcome was “inactive”. In the case of `CCCCCN(CCCOC)C(=O)C(CCC(=O)O)NC(=O)c1ccc(Cl)c(Cl)c1` (stereo not given), the outcome was “inactive”. With `CC(C)=CCC/C(C)=C/COC=O` the outcome was “inactive”. For `ONc1ccccc1`, the outcome was “inactive”. With `CC(C)=CCC/C(C)=C/C=N/O` the outcome was “inactive”. With `CCOc1cc(OCC)c(C(=O)CCC(=O)O)cc1OCC` the outcome was “inactive”. For `CCCN(CCC)c1c([N+](=O)[O-])cc(C(F)(F)F)c(N)c1[N+](=O)[O-]`, the outcome was “inactive”. For `O=C(OCC1(COC(=O)c2cccnc2)CCCC(COC(=O)c2cccnc2)(COC(=O)c2cccnc2)C1O)c1cccnc1`, the outcome was “inactive”. For `C=CC(=O)O`, the outcome was “inactive”. For `CN=C(NC#N)NCCSCc1csc(N=C(N)N)n1`, the outcome was “inactive”. In the case of `C#CCN[C@@H]1CCc2ccccc21`, the outcome was “inactive”. With `N#CSCC(=O)O` the outcome was “inactive”. In the case of `C=CCCCCCCCCC=O`, the outcome was “inactive”. With `CCO[Si](OCC)(OCC)OCC` the outcome was “inactive”. In the case of `O=C1NCN(c2ccccc2)C12CCN(CCCC(c1ccc(F)cc1)c1ccc(F)cc1)CC2`, the outcome was “inactive”. For `CCC(C)CCCC(C)(C)O` (stereo not given), the outcome was “inactive”. For `Cc1occc1C(=O)Nc1ccc(C(=O)N2CCC(F)(F)/C(=C\C(=O)N3CCC(N4CCCCC4)CC3)c3ccccc32)cc1`, the outcome was “inactive”. In the case of `C[C@@H]1C[C@H]2[C@@H]3CCC4=CC(=O)C=C[C@]4(C)[C@@]3(F)[C@@H](O)C[C@]2(C)[C@@]1(O)C(=O)COP(=O)(O)O`, the outcome was “inactive”. For `CN(C)CCN(C)CCN(C)C`, the outcome was “inactive”. In the case of `NC(=O)NC(=O)Cc1ccccc1`, the outcome was “inactive”. In the case of `CCCN(CCC)C(=O)C(CCC(=O)OCCCN1CCN(CCOC(=O)Cc2c(C)n(C(=O)c3ccc(Cl)cc3)c3ccc(OC)cc23)CC1)NC(=O)c1ccccc1` (stereo not given), the outcome was “inactive”. In the case of `CN1CC(=O)NC1=N`, the outcome was “inactive”. In the case of `COc1ccc(C)cc1[N+](=O)[O-]`, the outcome was “inactive”. In the case of `CO[C@@H]1[C@H](OC(=O)/C=C/C=C/C=C/C=C/C(=O)O)CC[C@]2(CO2)[C@H]1[C@@]1(C)O[C@@H]1CC=C(C)C`, the outcome was “inactive”. In the case of `Nc1ccc(C(=O)O)c(O)c1`, the outcome was “inactive”. With `C/C=C/C=C/COC(=O)C(C)C` the outcome was “inactive”. For `N[C@H]1C(O)O[C@H](CO)[C@H](O)[C@@H]1O` (stereo not given in full), the outcome was “inactive”. With `c1cnc2c(n1)CCCC2` the outcome was “inactive”. In the case of `CC(=O)C(C)=O`, the outcome was “inactive”. For `Nc1nc(-c2ccccc2)c(Br)c(=O)[nH]1`, the outcome was “inactive”. For `C[C@@H]1C[C@H]2[C@@H]3CCC4=CC(=O)C=C[C@]4(C)[C@@]3(F)[C@@H](O)C[C@]2(C)[C@@]1(O)C(=O)CO`, the outcome was “inactive”.
